Of roughly 8,800 targets only a part is listed; those with a hit were picked by preference. About 0.5% of all pairs of compound and target were hits. Unmarked numbers belong to inactive results.
Columns and labels:
Assay in all cases: log2 fold change, soluble protein after heating vs DMSO (PISA); higher = thermal stabilisation; K562 lysate, 10 uM; active = over 0.2 and 3.5 SD of the protein, either way, in both replicates (recomputed)
[1] = compound: C1=CC=C(C=C1)[C@H](COC2=CC3=C(C=C2)NC(=O)N3)NC(=O)C4=CC=CN(C4=O)CC5=CC(=C(C=C5)F)F
Method in brief: (§1)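 Quantification was by TMTpro 16plex LC-MS/MS with equalised channel sums, applied to the supernatant after 21,000xg for 90 min. Samples were crude K562 extract at 1 mg/mL protein in PBS pH 7.4 with 1 mM MgCl2, treated with 10 μM compound for 30 min, heated for 3 min across 48°C-58°C, pooled and brought to 0.5% NP-40 at 4°C. Values are log-two fold changes in thermal stability relative to solvent controls, from duplicates.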

[2] = compound: CC1=C(SC2=C1C(=N[C@H](C3=NN=C(N32)C)CC(=O)N)C4=CC=C(C=C4)Cl)C
Method in brief: as §1

[3] = compound: CC1=C2C(=CC=C1)N=C(N(C2=O)C3=CC=CC=C3C)CN4C=NC5=C(N=CN=C54)N
Method in brief: as §1

[4] = compound: Cc1sc2c(c1C)C(c1ccc(Cl)cc1)=N[C@@H](CC(=O)OC(C)(C)C)c1nnc(C)n1-2
Method in brief: as §1

[5] = compound: c1ccc([C@@H]2C[C@H]2NC2CCNCC2)cc1
Method in brief: as §1

UniProt Q8IWY9, sequence (Q8IWY9 whole entry, looked up): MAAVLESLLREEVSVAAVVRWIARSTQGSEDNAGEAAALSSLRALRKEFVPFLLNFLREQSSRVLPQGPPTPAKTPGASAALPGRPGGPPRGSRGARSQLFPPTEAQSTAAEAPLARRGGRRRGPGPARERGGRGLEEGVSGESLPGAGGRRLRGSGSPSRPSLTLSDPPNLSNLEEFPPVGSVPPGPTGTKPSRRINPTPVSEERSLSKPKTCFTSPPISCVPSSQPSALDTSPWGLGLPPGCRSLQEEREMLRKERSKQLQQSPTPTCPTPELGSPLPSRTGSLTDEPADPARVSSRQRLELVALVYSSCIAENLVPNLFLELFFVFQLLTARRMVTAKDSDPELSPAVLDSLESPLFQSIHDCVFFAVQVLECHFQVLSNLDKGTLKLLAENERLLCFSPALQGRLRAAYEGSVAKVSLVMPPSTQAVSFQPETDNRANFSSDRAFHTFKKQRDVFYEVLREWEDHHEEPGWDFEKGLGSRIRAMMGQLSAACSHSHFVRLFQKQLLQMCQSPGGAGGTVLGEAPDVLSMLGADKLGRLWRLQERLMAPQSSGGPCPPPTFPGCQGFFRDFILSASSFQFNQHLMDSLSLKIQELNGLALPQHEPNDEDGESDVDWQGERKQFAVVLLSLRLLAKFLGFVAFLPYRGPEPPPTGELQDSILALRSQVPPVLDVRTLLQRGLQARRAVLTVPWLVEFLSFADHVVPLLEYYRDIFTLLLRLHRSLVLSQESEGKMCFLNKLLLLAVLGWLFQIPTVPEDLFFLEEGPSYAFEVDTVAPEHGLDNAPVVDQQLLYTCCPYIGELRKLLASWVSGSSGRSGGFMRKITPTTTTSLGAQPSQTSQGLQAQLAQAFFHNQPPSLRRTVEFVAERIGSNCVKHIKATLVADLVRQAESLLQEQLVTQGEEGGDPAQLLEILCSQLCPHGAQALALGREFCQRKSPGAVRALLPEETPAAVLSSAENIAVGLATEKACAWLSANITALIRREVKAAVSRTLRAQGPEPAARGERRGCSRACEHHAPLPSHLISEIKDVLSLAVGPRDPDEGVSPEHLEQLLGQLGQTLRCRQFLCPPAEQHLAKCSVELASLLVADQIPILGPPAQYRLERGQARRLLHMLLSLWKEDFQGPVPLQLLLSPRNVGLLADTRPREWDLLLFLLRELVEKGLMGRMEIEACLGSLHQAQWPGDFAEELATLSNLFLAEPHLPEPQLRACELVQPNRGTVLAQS
UniProt O60826, sequence (O60826 whole entry, looked up): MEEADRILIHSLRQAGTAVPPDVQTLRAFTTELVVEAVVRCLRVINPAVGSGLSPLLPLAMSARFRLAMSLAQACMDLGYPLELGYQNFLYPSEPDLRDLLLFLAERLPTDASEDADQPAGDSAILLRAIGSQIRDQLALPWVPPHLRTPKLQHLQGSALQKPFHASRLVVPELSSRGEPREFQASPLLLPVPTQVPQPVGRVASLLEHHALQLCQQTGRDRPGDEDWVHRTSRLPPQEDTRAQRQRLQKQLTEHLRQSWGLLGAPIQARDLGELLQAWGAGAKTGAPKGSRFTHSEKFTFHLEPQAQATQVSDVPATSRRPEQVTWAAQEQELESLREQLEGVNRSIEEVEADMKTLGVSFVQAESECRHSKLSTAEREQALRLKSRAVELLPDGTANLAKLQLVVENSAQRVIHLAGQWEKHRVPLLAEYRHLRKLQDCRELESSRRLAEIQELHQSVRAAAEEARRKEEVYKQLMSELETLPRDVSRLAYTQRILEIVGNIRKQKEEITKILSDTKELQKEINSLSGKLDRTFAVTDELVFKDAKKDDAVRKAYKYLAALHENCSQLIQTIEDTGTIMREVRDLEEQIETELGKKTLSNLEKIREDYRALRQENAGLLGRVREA
UniProt Q9BUK0, sequence (Q9BUK0 whole entry, looked up): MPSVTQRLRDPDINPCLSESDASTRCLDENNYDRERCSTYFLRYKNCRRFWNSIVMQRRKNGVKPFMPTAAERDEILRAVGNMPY
UniProt Q86YS7, sequence (Q86YS7 whole entry, looked up): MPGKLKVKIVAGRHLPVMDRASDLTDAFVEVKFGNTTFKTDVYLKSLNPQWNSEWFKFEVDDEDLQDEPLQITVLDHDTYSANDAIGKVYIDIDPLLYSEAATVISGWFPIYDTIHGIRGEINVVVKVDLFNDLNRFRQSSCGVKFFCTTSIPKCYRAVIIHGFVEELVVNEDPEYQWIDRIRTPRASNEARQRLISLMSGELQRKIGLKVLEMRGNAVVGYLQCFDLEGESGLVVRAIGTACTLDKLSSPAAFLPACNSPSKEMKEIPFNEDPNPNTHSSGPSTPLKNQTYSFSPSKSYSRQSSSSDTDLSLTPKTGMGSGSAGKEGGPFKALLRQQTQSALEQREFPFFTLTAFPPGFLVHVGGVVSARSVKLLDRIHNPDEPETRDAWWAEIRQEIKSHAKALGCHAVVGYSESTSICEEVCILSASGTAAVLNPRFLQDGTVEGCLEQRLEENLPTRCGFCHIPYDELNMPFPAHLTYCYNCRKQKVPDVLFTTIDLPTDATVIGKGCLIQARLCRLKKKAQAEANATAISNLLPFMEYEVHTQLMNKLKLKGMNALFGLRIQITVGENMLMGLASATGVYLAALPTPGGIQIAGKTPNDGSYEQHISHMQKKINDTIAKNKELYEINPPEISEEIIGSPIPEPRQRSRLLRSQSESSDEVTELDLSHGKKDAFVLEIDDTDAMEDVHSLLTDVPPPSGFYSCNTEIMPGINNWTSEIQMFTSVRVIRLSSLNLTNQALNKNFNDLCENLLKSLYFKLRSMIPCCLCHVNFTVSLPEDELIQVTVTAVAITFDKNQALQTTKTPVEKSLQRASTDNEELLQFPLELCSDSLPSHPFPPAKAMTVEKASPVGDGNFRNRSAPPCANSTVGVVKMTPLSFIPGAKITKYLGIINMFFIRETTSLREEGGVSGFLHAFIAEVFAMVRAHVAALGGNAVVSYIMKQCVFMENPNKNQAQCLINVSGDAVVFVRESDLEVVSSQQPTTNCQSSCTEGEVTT
UniProt Q8N7R7, sequence (Q8N7R7 whole entry, looked up): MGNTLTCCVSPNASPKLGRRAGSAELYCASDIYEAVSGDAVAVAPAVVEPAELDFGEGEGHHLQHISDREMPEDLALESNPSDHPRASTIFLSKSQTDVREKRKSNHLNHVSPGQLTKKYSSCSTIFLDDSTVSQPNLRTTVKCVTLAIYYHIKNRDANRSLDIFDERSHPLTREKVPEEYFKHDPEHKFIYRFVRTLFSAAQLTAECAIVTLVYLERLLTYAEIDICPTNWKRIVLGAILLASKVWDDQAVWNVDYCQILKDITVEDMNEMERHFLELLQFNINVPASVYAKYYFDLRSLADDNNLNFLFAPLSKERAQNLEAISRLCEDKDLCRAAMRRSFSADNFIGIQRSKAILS
UniProt Q96JB5, sequence (Q96JB5 whole entry, looked up): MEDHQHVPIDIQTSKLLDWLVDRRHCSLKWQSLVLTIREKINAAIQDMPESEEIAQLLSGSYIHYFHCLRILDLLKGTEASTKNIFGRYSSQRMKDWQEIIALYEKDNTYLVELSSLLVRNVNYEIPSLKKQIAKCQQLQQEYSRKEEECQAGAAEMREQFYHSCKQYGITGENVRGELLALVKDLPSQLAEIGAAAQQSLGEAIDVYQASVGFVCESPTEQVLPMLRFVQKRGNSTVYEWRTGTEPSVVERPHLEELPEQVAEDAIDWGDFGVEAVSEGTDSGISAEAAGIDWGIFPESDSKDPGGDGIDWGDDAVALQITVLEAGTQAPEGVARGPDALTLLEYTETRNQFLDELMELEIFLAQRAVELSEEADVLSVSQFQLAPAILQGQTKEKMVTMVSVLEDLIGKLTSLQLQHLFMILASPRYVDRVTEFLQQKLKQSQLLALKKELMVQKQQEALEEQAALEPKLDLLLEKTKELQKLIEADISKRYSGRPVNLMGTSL
UniProt Q9HB09, sequence (Q9HB09 whole entry, looked up): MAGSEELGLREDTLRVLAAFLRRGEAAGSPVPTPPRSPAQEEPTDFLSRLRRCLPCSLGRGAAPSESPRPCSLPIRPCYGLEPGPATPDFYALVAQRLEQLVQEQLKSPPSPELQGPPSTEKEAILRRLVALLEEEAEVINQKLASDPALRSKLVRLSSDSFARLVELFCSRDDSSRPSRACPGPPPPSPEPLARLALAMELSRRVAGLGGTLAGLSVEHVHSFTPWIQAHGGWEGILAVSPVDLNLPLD
UniProt P55212, sequence (P55212 whole entry, looked up): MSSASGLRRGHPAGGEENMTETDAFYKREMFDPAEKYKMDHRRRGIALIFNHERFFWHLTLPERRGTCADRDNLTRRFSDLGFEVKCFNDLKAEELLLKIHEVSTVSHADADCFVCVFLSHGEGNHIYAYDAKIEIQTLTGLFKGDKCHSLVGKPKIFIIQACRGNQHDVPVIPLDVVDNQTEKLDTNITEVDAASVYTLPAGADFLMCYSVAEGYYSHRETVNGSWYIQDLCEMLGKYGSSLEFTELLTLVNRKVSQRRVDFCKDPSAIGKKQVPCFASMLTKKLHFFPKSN
UniProt O95319, sequence (O95319 whole entry, looked up): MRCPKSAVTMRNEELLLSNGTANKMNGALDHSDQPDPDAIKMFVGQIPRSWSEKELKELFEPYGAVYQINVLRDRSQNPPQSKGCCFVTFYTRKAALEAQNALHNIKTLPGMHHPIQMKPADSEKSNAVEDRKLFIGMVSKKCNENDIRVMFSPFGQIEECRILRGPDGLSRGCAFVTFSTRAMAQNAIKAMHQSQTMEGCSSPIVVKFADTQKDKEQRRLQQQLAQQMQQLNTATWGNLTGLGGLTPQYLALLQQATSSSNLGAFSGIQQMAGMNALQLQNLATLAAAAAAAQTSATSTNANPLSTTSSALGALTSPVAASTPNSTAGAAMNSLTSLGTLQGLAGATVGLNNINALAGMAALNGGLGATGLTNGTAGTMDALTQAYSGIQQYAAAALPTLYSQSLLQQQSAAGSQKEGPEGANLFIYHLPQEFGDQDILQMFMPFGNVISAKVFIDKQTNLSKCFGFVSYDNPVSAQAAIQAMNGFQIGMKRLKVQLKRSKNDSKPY
UniProt P18859, sequence (P18859 whole entry, looked up): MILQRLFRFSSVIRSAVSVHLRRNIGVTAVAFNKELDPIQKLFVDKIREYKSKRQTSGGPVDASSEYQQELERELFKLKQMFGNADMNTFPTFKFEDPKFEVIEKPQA

Target	log2 fold change [1]	log2 fold change [2]	log2 fold change [3]	log2 fold change [4]	log2 fold change [5]
CCNH (UniProt P51946)	-0.028	-0.004	0.022	-0.039	-0.01
CCDC47 (UniProt Q96A33)	-0.043	0.005	0.022	0.017	0.018
BCAR1 isoform 6 (UniProt P56945)	0.01	0.013	-0.045	-0.043	0.107
CDKN1C (UniProt P49918)	0.035	-0.012	0.185	0.094	0.025
CCNYL1 (UniProt Q8N7R7)	-0.007	-0.089	-0.009	-0.058	-0.079
C5orf51 (UniProt A6NDU8)	-0.047	-0.023	0.001	-0.026	0.092
BORCS5 (UniProt Q969J3)	-0.12	0	-0.015	-0.005	-0.011
CASC4 (UniProt Q6P4E1)	-0.008	0.027	0.039	-0.015	-0.055
C18orf25 isoform 2 (UniProt Q96B23)	-0.005	0.224	0.008	0.089	-0.003
CARNMT1 (UniProt Q8N4J0)	0.032	-0.003	0.072	-0.039	-0.174
BLM (UniProt P54132)	0.059	0.03	-0.005	-0.002	0.114
CAMK2B (UniProt Q13554)	0.036	-0.052	-0.032	-0.056	-0.091
CEPT1 (UniProt Q9Y6K0)	-0.13	-0.017	0.062	-0.054	0.061
BAG4 (UniProt O95429)	0.059	0.021	-0.023	0.03	0.003
CHD1L (UniProt Q86WJ1)	-0.012	0.036	0.037	-0.009	0.052
CDK5RAP1 (UniProt Q96SZ6)	0.266 (active)	-0.117	0.05	-0.023	-0.004
C3 (UniProt P01024)	0.013	0.054	0.132	-0.035	-0.03
ATE1 isoform 2 (UniProt O95260)	-0.015	-0.008	-0.004	0.009	-0.087
CARD11 (UniProt Q9BXL7)	0.193	0.252	0	-0.084	-0.019
CCNA2 (UniProt P20248)	0.013	-0.006	-0.003	-0.021	-0.068
ATP5PF isoform 2 (UniProt P18859)	0.085	-0.086	-0.05	0.075	0.228
CENPQ (UniProt Q7L2Z9)	-0.02	-0.02	0.038	0.021	-0.013
CARHSP1 (UniProt Q9Y2V2)	-0.031	0.027	0.019	-0.053	0.005
CCP110 (UniProt O43303)	-0.026	0.093	0.104	-0.143	–
CCT6A (UniProt P40227)	0.007	-0.007	-0.01	0.004	0.025
CCDC186 (UniProt Q7Z3E2)	0.031	0.085	0.055	-0.016	0.105
CDK5RAP2 (UniProt Q96SN8)	0.018	0.038	0.041	-0.026	0.072

Target	log2 fold change [1]	log2 fold change [2]	log2 fold change [3]	log2 fold change [4]	log2 fold change [5]
CHCHD7 isoform 4 (UniProt Q9BUK0)	0.08	-0.052	0.074	-0.071	-0.22
C16orf70 (UniProt Q9BSU1)	-0.007	-0.073	-0.071	0.033	–
CDK11B (UniProt P21127)	-0.035	0.029	0.005	0.035	-0.001
CDS2 (UniProt O95674)	0.01	0.004	-0.056	-0.034	-0.024
ATP11A (UniProt P98196)	0.04	-0.014	-0.004	0.005	-0.026
CCDC130 (UniProt P13994)	0.01	0.038	–	–	–
CHD3 isoform 3 (UniProt Q12873)	-0.009	0.027	0.024	0.035	0.038
CAMKK2 (UniProt Q96RR4)	0.002	-0.047	0.072	0.051	-0.013
CAPNS1 (UniProt U3KPR7)	0.019	0.122	–	–	–
ATXN2 (UniProt F8WB05)	-0.17	0.212	0.146	0.004	0.022
CAMLG (UniProt P49069)	0.058	0.003	0.018	0.05	0.074
C2CD5 isoform 3 (UniProt Q86YS7)	0.015	0.059	0.014	-0.009	-0.169
BOLA2 (UniProt Q9H3K6)	-0.052	0.01	-0.019	0.034	0.078
BLOC1S6 (UniProt Q9UL45)	-0.078	0.035	-0.04	-0.046	0.021
CHCHD2 (UniProt Q9Y6H1)	-0.123	-0.043	-0.015	0.062	-0.01
BCL2L12 (UniProt Q9HB09)	0.162	0.119	0.035	-0.011	-0.044
CEP152 (UniProt O94986)	0.024	-0.236	0.01	0.008	-0.028
ATG4A (UniProt Q8WYN0)	0.008	0.022	0.068	-0.01	-0.103
CASP6 (UniProt P55212)	0.004	0.011	0.015	0.009	-0.005
CELF2 isoform 3 (UniProt O95319)	-0.009	-0.012	0.005	0.012	0.08
CDAN1 (UniProt Q8IWY9)	-0.011	0.011	0.062	0.026	0.005
AUH (UniProt Q13825)	0.034	0	0.129	-0.112	-0.009
CCDC22 (UniProt O60826)	-0.009	0	-0.044	0.053	0.032
CDK5RAP3 isoform 4 (UniProt Q96JB5)	-0.011	-0.018	0.022	-0.01	-0.154
CEP128 (UniProt Q6ZU80)	-0.38	0.338	-0.023	-0.125	-0.507
CDC45 isoform 3 (UniProt O75419)	0.076	-0.01	0	-0.018	0.026
CDC123 (UniProt O75794)	-0.035	0.02	-0.038	0.073	0.004

— the supplement of paper PMC10849652
